For test [1], the target named is Nuclear receptor subfamily 1 group I member 3 (Homo sapiens) (UniProt Q14994). Nature of the test: Primary qHTS for agonist of constitutive androstane receptor (CAR) against the NCATS DSHEA and TCM libraries (AID 1794839). Also: potency is read from the fitted curve at half-maximal effect.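 As to activation: HepG2 cells expressing human CAR with a CYP2B6 reporter plus PK11195 antagonist; luciferase reporter luminescence read with ONE-Glo; 0% is about no effect.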 The method, boiled down: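 Concentration–response screen in HepG2-CYP2B6-hCAR cells under 0.75 µM PK11195; 24 h exposure; luminescent reporter signal with multiplexed fluorescent viability.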
On the technique in general: Quantitative high-throughput screening tests each substance at several concentrations.

The target of test [2] is Lysosomal acid glucosylceramidase (Homo sapiens) (UniProt P04062). Nature of the test: Glucocerebrosidase-p2 (AID 348; in the data active = potency below about 10 µM; also: potency is read from the fitted curve at half-maximal effect). The conditions noted are these: purified GBA, blue fluorogenic substrate, 40 min. An outline of the steps:
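Normal human glucocerebrosidase (0.2 nM) with blue fluorogenic substrate (80 uM final) in citrate/phosphate pH 5.9 with 10mM sodium taurocholate, 0.01% tween-20; 40 min RT, NaOH/glycine stop; fluorescence Ex 365/Em 440; AC50 from a titration from 0.6 nM upwards.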

Test [3] can be described thus: AP1 Signaling Pathway (AID 357; active = well fitted curve in either direction with a large enough effect, not every such curve was filed as active; also: % is scaled to controls: 0 for no effect and ±100 for the full control effect). The note with it: ME-180 (cervical carcinoma) AP-1-bla reporter, EGF-induced, beta-lactamase ratio, 5 h; at 7.69 µM (top of the series) unless noted. The method, boiled down: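 A ratiometric CCF4 readout (405 nm excitation; 460 and 530 nm emission) quantified AP-1-driven beta-lactamase in ME-180 cells after 5 h with compound and EC50 EGF; AC50 values were derived for activators and inhibitors.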

Test [4] in a line: NFAT Signaling Pathway (AID 444; active = well fitted curve in either direction with a large enough effect, not every such curve was filed as active;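 also: carbachol stimulus at about its EC50 of 1 µM final; % is scaled to controls: 0 for no effect and ±100 for the full control effect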). The note with it: Jurkat NFAT-bla M1, carbachol, beta-lactamase ratio, 5 h; at 7.69 µM (top of the series) unless noted. An outline of the steps: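 Jurkat cells with NFAT-driven β-lactamase reporter and co-expressed M1 receptor, stimulated with carbachol (final 1 uM, ~EC50), compound titration, 5 h at 37 °C. CCF4 loaded 1 h at RT; 460/530 nm ratio gave %activity and AC50.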

Test [5] addresses 3',5'-cyclic-AMP phosphodiesterase 4B (Homo sapiens) (UniProt Q07343). The test can be described thus: qHTS Assay for Inhibitors of PDE-IV (AID 607; active = well fitted activation curve with a large enough effect in the main read-out, with a control signal flat, not every such curve was filed as active; also: % of control where 0% means no effect). The method, boiled down: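 ACTOne HEK293 cells carry a modified cAMP-gated CNG channel and express endogenous PDE4; plated 1000 cells/well, compounds up to 22.9 uM final. Membrane-potential dye fluorescence (ex 535/em 590) was read; parental cells received 10 uM forskolin + 100 uM RO 20-1724.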

For test [6], the target named is Dual specificity protein kinase CLK4 (Homo sapiens) (UniProt Q9HAZ1). Nature of the test: qHTS Assay for Inhibitors of CDC-like Kinase 4 (ADP-Glo Assay) (AID 1771). Also: potency is read from the fitted curve at half-maximal effect; nearly all actives have a fitted effect of over 70% in size. An outline of the steps:
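25 nM Clk4, 100 uM RS peptide, 1 uM ATP (final); 2 mM MgCl2, 0.5 mM EGTA, 2.5 mM DTT, 0.01% Triton X-100; 1 hr RT. ADP-Glo readout: ATP depletion 45 min, conversion/luciferase 30 min, luminescence.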

Test [7] has as its target Cytochrome P450 1A2 (Homo sapiens) (UniProt P05177). The test can be described thus: p450-cyp1a2 (AID 410; calls by dose curve; also: potency is read from the fitted curve at half-maximal effect). The method, boiled down: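 20nM CYP1A2, 100uM Luciferin-ME (=Km), 100mM KPO4; cpd 10 min RT; +NADPH regen, 60 min RT; stop/detect 20 min; luminescence. Normalized to furafylline 57 uM = full inhibition.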
Test [8] concerns the target Cytochrome P450 3A4 (Homo sapiens) (UniProt P08684). The test can be described thus: qHTS Assay for Activators of Cytochrome P450 3A4 (AID 885). Also: nearly all actives have a fitted effect of over 65% in size. An outline of the steps:
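CYP3A4 activity: Luciferin-PPXE O-dealkylation, 25uM substrate, 200mM KPO4, RT throughout. Read-out is luciferase luminescence; higher values reflect activation.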

For test [9], the target named is Cytochrome P450 2C19 (Homo sapiens) (UniProt P33261). Nature of the test: qHTS Assay for Inhibitors and Substrates of Cytochrome P450 2C19 (AID 899). Also: potency is read from the fitted curve at half-maximal effect; nearly all actives have a fitted effect of over 60% in size. An outline of the steps: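 Luminescent read-out of luciferin formed from Luciferin-H EGE (10uM, equal to KM). Enzyme 5nM in 50mM KPO4; compound added, 10 min at 37C, then NADPH regenerating system for 60 min at 37C. Full inhibition defined by 57uM ketoconazole.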

In test [10] the target is Glutathione peroxidase 1 (Homo sapiens) (UniProt P07203). The test can be described thus: Primary qHTS Assay for Inhibitors of Recombinant Selenoprotein Glutathione Peroxidase 1 (GPX1) (AID 1845191). Also: % is scaled to controls: 0 for no effect and ±100 for the full control effect; nearly all actives have a fitted effect of over 65% in size. The method, boiled down: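 GR-coupled readout: NADPH consumption tracked by fluorescence, ex 340/em 450 nm, at t=0 and after 15 min at RT. Final mix 10 nM GPX1, 1 mM GSH, 0.5 mM CHP, 0.5 mM NADPH, 100 nM GR, 0.01% BSA, following 30 min enzyme–compound preincubation.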

Test [11] addresses Phospholipid hydroperoxide glutathione peroxidase GPX4 (Homo sapiens) (UniProt P36969). Nature of the test: Primary qHTS Assay for Inhibitors of Recombinant Selenoprotein Glutathione Peroxidase 4 (GPX4) (AID 1845192). Also: nearly all actives have a fitted effect of over 65% in size. Also: potency is read from the fitted curve at half-maximal effect. The method, boiled down: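 Steps: GPX4 plus compound, 30 min RT; add GR/GSH/NADPH master mix; start with cumene hydroperoxide; read 340/450 nm fluorescence at 0 and 15 min. Finals were 200 nM GPX4, 1 mM GSH, 0.5 mM CHP, 0.5 mM NADPH, 100 nM GR.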

Test [12] can be described thus: qHTS assay for small molecule antagonists of retinoid X receptor alpha signaling (AID 588546; active = well fitted inhibition curve with a large enough effect in the signal ratio, with a control signal flat, not every such curve was filed as active; the % refers to the signal ratio;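 also: cells stimulated with 9-cis-retinoic acid as agonist; % is scaled to controls: 0 for no effect and ±100 for the full control effect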). The note with it: HEK293T RXRa-UAS-bla, beta-lactamase ratio, antagonist mode; measured here: W530 green channel, cytotoxicity proxy. The method, boiled down:
(§1)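 Beta-lactamase reporter inhibition, read as CCF4 fluorescence ratio (ex 405, em 460/530 nm) after 2 h at RT. HEK293T UAS-bla cells, 2500/well, were stimulated with 9-cis-RA at 500 or 100 nM final alongside test compound for 18 h at 37 C.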

In test [13] the target is Retinoic acid receptor RXR-alpha (Homo sapiens) (UniProt P19793). The description is as above. The note with it: HEK293T RXRa-UAS-bla, beta-lactamase ratio, antagonist mode. The method, boiled down: as §1
A short description of test [14]: qHTS assay for environmental chemicals that activate the Aryl hydrocarbon Receptor (AhR) signaling pathway (AID 651777). Also: nearly all actives have a fitted effect of over 15% in size. Also: potency is read from the fitted curve at half-maximal effect. As to activation: % of control where 0% means no effect. The note with it: 1A2-DRE human hepatoma cells, luciferase, 24 h; activation: stronger effect = higher value. The method, boiled down:
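Quantitative HTS in stably transfected human liver-derived cells whose luciferase gene sits downstream of the CYP1A2 promoter and dioxin response element. After 24 hr exposure at 37 C, One-Glo luminescence was measured.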

Test [15] in a line: qHTS assay for small molecule agonists of the antioxidant response element (ARE) signaling pathway measured by Nrf2-dependant transcriptional activity - cell viability counter screen (AID 720653; active = well fitted curve in the direction sought with a large enough effect in the repeat runs; an effect the other way counts as inactive or inconclusive; also: % is scaled to controls: 0 for no effect and ±100 for the full control effect). The note with it: ARE-bla HepG2 viability, CellTiter-Glo ATP luminescence, 16 h; max response: stronger effect = lower value. The method, boiled down:
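ARE-bla HepG2 cells treated with compounds for 16 h at 37C; this counter screen measures viability as intracellular ATP by CellTiter-Glo luminescence after 30 min at room temperature.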

The nature of test [16]: qHTS assay for cell viability of the p53RE-bla HCT-116 cell line (AID 743292). Also: % is scaled to controls: 0 for no effect and ±100 for the full control effect; nearly all actives have a fitted effect of over 55% in size. An outline of the steps:
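Viability of compound-treated p53RE-bla HCT-116 cells is taken from ATP-dependent luciferase luminescence. Treatment lasts 16 h at 37 C after a 5 h settling period; detection follows 30 min at room temperature.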

The nature of test [17]: Cell Viability - Hek293 (AID 427;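 active = compounds whose dose-response curve shows a full or clear partial loss of cell viability, called from curve shape rather than a numeric limit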;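 also: potency is read from the fitted curve at half-maximal effect; cells exposed to compound for 40 hours at 37 °C before reading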). The conditions noted are these: qHTS. The method, boiled down:
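Luminescent ATP read-out (CellTiter-Glo, 20 min RT) after 40 hr compound exposure at 37 °C in complete medium. Signal normalized to DMSO (basal) and 100 uM tamoxifen (100% inhibition); concentration-response fitted with the standard Hill equation to give AC50.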

Test [18] addresses Cytochrome P450 3A4 (Homo sapiens) (UniProt P08684). The test can be described thus: qHTS Assay for Inhibitors and Substrates of Cytochrome P450 3A4 (AID 884). Also: nearly all actives have a fitted effect of over 50% in size. Also: potency is read from the fitted curve at half-maximal effect. The method, boiled down:
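Luminescent readout of luciferin produced by CYP3A4 (20 nM) dealkylation of Luciferin-PPXE, 25 uM (its KM). NADPH-driven reaction ran 60 min at RT after 10 min compound preincubation; data scaled to 57 uM ketoconazole as 100% inhibition.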

A short description of test [19]: qHTS Assay for Identification of Small Molecule Inducers of Hypoxia Response (AID 2120; active = well fitted curve in the direction sought with a large enough effect in the signal ratio, with a control signal flat, not every such curve was filed as active; the % refers to the signal ratio; also: 0% is about no effect). An outline of the steps:
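Read-out: CCF4 FRET emission ratio 460nm/530nm (excitation 405nm), converted to %Activity, with AC50 fitted across a compound titration. ME-180 cells carried an HRE-driven beta-lactamase reporter; compound exposure 17 h, 37 degrees C.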

The target of test [20] is Dual specificity protein kinase CLK4 (Homo sapiens) (UniProt Q9HAZ1). The test can be described thus: qHTS Assay for Inhibitors of CDC-like Kinase 4 (ADP-FP Assay) (AID 1795).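 Also: recombinant human CLK4 phosphorylating RS repeat peptide at 1 µM ATP; % is scaled to controls: 0 for no effect and ±100 for the full control effect; nearly all actives have a fitted effect of over 60% in size.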 The method, boiled down:
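Kinase activity was followed as ADP output, converted from fluorescence polarization with a calibration curve. Reactions ran one hour at low ATP (1 uM) with RS peptide substrate.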

Results filed as inconclusive are left out. Active and inactive are the calls of the source. Unless noted, calls follow the shape of the dose curve; as a rule, active = well fitted curve in the direction sought with a large enough effect; inconclusive = small, poorly fitted or top-dose-only effect, or another doubt; inactive = no such curve, though single readings can be large; an effect the other way counts as inactive or inconclusive. Some results are limits rather than exact numbers.

Nuclear receptor subfamily 1 group I member 3 (Homo sapiens), sequence (Q14994 whole entry, looked up): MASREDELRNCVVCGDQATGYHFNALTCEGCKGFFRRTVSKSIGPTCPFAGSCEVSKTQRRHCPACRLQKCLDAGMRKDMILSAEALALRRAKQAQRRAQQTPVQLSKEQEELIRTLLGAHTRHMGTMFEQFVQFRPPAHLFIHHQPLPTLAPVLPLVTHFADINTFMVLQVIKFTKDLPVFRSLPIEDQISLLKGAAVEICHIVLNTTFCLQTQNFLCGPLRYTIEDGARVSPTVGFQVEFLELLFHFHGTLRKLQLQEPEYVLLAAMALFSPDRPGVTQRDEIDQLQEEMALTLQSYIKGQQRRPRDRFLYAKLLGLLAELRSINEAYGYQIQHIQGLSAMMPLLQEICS
Cytochrome P450 3A4 (Homo sapiens), sequence (P08684 whole entry, looked up): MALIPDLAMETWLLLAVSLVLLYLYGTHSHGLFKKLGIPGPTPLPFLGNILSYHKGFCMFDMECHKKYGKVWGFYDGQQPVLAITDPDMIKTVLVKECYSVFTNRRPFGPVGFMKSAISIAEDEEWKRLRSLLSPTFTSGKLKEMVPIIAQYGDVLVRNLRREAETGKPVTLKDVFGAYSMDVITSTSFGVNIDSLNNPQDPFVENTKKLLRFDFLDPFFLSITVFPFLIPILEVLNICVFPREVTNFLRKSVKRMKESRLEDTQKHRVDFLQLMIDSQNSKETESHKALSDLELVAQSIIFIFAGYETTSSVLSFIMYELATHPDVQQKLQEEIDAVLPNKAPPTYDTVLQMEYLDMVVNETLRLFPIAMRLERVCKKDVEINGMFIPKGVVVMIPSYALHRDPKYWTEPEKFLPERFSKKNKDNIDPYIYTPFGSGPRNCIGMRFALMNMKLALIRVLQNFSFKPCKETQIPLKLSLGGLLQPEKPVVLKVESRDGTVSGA
Retinoic acid receptor RXR-alpha (Homo sapiens), sequence (P19793 whole entry, looked up): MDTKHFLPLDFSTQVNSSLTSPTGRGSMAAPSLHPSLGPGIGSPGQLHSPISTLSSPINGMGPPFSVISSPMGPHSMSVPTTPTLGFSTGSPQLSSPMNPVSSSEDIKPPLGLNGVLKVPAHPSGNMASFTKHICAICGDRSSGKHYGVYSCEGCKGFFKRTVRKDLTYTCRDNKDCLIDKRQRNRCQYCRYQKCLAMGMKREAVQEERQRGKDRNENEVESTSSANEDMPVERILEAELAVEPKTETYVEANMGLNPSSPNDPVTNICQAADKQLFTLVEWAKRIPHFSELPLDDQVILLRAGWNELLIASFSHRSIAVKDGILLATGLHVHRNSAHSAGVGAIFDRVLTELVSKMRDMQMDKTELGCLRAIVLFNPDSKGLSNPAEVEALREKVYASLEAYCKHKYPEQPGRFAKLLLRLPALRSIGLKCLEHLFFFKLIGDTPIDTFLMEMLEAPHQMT
Cytochrome P450 1A2 (Homo sapiens), sequence (P05177 whole entry, looked up): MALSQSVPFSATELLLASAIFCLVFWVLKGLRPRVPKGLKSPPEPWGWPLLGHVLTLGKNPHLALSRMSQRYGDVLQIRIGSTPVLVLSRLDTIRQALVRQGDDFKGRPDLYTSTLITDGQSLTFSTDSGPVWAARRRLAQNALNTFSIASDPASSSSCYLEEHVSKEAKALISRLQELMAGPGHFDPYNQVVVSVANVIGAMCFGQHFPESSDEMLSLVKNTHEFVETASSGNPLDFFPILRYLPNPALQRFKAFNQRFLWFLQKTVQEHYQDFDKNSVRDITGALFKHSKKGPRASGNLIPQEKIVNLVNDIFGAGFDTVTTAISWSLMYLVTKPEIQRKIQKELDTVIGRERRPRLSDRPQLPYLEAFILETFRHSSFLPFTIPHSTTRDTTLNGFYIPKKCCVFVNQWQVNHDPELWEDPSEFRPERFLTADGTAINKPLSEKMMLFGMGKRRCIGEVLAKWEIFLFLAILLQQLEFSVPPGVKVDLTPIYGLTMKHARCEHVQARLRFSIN
Lysosomal acid glucosylceramidase (Homo sapiens), sequence (P04062 whole entry, looked up): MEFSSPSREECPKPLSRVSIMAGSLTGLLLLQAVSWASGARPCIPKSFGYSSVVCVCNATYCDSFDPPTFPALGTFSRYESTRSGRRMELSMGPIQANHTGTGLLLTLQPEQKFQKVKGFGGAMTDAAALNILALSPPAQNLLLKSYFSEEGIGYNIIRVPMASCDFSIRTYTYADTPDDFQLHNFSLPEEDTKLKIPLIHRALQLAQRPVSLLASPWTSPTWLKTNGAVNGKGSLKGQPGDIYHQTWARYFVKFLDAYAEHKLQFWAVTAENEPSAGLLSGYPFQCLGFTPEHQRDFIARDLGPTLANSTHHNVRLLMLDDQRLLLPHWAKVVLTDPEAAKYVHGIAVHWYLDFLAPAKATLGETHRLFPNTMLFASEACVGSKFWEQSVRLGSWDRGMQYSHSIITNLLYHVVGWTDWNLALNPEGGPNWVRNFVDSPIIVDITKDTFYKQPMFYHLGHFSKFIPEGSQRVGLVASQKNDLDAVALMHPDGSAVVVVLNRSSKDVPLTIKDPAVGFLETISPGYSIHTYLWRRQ
Dual specificity protein kinase CLK4 (Homo sapiens), sequence (Q9HAZ1 whole entry, looked up): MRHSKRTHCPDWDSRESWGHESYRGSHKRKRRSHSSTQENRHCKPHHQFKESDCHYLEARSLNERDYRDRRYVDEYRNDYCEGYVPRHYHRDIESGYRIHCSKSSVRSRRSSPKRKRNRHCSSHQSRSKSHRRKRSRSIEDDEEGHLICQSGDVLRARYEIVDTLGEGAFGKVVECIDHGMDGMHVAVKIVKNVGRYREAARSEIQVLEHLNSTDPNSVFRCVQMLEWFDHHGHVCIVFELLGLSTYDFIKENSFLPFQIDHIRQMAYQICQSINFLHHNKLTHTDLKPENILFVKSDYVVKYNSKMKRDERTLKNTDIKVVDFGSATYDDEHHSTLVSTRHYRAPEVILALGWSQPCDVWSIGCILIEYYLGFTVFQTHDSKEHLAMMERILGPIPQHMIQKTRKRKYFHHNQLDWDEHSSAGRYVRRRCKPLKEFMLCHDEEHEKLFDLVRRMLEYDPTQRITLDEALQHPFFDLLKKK
3',5'-cyclic-AMP phosphodiesterase 4B (Homo sapiens), sequence (Q07343 whole entry, looked up): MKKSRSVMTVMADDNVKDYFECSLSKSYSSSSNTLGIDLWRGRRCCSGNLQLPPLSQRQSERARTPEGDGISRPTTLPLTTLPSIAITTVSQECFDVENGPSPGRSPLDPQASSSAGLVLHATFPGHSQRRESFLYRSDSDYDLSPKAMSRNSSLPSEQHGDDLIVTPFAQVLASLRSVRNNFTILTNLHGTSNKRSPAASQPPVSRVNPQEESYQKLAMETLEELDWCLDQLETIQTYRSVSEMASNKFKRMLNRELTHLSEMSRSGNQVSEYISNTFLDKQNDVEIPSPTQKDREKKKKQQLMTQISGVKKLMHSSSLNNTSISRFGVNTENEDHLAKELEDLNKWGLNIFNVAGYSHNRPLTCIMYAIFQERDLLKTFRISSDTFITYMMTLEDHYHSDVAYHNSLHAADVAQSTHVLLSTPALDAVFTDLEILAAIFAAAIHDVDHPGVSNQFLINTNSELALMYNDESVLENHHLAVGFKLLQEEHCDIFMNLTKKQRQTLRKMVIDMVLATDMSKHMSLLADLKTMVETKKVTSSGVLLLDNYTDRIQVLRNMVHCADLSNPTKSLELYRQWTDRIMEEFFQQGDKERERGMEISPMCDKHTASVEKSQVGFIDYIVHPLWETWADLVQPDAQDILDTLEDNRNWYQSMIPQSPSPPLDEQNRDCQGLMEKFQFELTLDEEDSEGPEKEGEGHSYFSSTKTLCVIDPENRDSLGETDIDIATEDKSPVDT
Glutathione peroxidase 1 (Homo sapiens), sequence (P07203 whole entry, looked up): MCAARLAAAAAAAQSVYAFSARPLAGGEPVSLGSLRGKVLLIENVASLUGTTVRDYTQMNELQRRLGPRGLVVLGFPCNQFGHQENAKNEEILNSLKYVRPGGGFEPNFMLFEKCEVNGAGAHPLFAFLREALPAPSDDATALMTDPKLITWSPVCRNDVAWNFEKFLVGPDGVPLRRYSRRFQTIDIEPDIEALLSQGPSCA
Cytochrome P450 2C19 (Homo sapiens), sequence (P33261 whole entry, looked up): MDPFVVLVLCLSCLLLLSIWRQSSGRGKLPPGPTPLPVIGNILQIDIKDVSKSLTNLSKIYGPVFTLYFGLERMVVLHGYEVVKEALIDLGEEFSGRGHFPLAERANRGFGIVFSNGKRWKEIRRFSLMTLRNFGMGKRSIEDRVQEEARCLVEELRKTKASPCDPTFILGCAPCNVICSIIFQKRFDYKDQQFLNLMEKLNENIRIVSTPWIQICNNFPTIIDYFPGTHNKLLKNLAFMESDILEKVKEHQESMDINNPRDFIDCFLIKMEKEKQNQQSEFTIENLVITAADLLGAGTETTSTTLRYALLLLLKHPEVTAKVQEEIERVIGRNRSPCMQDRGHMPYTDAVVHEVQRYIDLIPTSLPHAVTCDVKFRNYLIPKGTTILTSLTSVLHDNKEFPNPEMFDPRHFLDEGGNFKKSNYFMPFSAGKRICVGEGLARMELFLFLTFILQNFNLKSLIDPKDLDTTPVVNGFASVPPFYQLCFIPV
Phospholipid hydroperoxide glutathione peroxidase GPX4 (Homo sapiens), sequence (P36969 whole entry, looked up): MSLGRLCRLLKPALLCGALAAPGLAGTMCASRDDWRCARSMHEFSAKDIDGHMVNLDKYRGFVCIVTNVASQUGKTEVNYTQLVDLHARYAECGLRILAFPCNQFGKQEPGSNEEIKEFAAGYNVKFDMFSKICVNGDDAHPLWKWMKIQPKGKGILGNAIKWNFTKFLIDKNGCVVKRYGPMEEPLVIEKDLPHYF

Take `OCC1=C[C@@H](O)[C@@H]2C=CO[C@@H](OC3O[C@H](CO)[C@@H](O)[C@H](O)[C@H]3O)[C@H]12` (some centres undefined): in test [1], the Potency entry is “inactive”.

Consider `COc1ccccc1CNc1ccnc(-c2cccnc2)n1`, for which the Potency in test [2] was > 11.4 µM (inactive); in [6], 28.2 µM (active). The activity change, negative = inhibition in test [3] is -7.12% (inactive); in [4], -4.87% (inactive). In addition, the Potency entry in test [5] was “inactive”.

`CCCCCC(=O)CC`: the Potency result in test [1] was “inactive”.

As for `C=C1CC[C@H](O)C/C1=C\C=C1/CCC[C@]2(C)[C@@H]([C@H](C)CC[C@H](C)C(C)C)CC[C@@H]12`, the Potency result in test [1] is “inactive”.

Regarding `COc1ccc2[nH]cc(CCNc3nc(-c4ccccc4OC)nc4ccccc34)c2c1`, the Potency was > 11.4 µM (inactive) in test [2], 6.31 µM (active) in [7], 5.01 µM (active) in test [9] and 35.5 µM (active) in test [6]. The activity change, negative = inhibition in test [3] is 23.7% (inactive). For the same molecule, in test [5], the Potency entry is “inactive”. Further, the molecule was called inactive in test [8].

`CC12CC3(O)OC(O1)C1(COC(=O)c4ccc(O)cc4)C3CC21OC1OC(CO)C(O)C(O)C1O` (centres undefined): the Potency result in [1] is “inactive”.

For `CCCCC/C=C/C(=O)CCc1ccc(O)c(OC)c1`, the Potency entry in test [1] was “inactive”.

As for `CC(=O)OC1CC2CCC1(C)C2(C)C` (centres undefined), the Potency entry in test [10] and in test [11] was “inactive” throughout.

For `CCCCCCCC/C=C/CCCCCCCCCC(=O)O`, in test [1], the Potency result is “inactive”.

Consider `O=C(O)[C@H]1O[C@@H](Oc2c(-c3ccc(O)c(O)c3)oc3cc(O)cc(O)c3c2=O)[C@H](O)[C@@H](O)[C@@H]1O`, for which the Potency entry in test [1] was “inactive”.

Consider `O=C(O[C@@H]1Cc2c(O)cc(O)cc2O[C@@H]1c1ccc(O)c(O)c1)c1cc(O)c(O)c(O)c1`, for which the Potency entry in test [1] was “inactive”.

On to `C[C@@H]1CC[C@]2(C)CC[C@]3(C)C(=CC(=O)C4[C@@]5(C)CC[C@@H](O)[C@](C)(C(=O)O)C5CC[C@]43C)C2[C@H]1C` (some centres undefined), for which the Potency result in test [1] is “inactive”.

As to `C=CC(C)(CCC=C(C)C)OC(C)=O` (centres undefined), the figures for the max response in [12], in test [13] and in test [15] were -5.27%, -7.97% (inactive) and -13.5% (inactive), respectively. Further, the activation in [14] is 3.8% (inactive). In [16], the Potency result was “inactive”.

Turning to `COc1cc(/C=C/c2ccccc2)oc(=O)c1`, the Potency in [17] was > 92 µM (inactive); in [18] it was 15.8 µM (active); in test [14], 7.08 µM (active). The call in test [8] and in test [19] was inactive. In addition, the results for the max response in [12], in test [13] and in test [15] were 21.7%, -7.15% (inactive) and -6.81% (inactive), respectively. Further, in test [16], the Potency entry was “inactive”.

Consider `CC1=C2[C@H](/C=C(\C)C(=O)O)CC[C@@H](C)[C@H]2CC1`, for which the Potency in test [17] was > 92 µM (inactive). Further, the Potency entry in test [18] and in test [16] was “inactive” throughout. For the same molecule, the molecule was classed as inactive in test [19]. Also, the max response in test [12] was 26.2%; in [13], -25.2% (inactive); in [15], -0.329% (inactive). Also, the activation in test [14] is 0.0877% (inactive).

Regarding `COc1ccc(/C=C/c2cc(OC)cc(=O)o2)cc1`, the Potency was > 92 µM (inactive) in test [17] and 10 µM (active) in test [14]. In addition, the Potency result in [18] and in test [16] was “inactive” each time. For the same molecule, the outcome in test [19] was inactive. For the same molecule, the max response is 19.1% in [12], -3.53% (inactive) in test [13] and 11.1% (inactive) in test [15].

On to `CCCCCC/C=C\CCCCCCCC(=O)O`, for which the Potency result in test [10] is “inactive”. The Potency in [11] is 14.1 µM (active).

Regarding `CCCCCCCCC[C@@H](O)CC(=O)CCc1ccc(O)c(OC)c1`, the Potency in test [1] was 12.6 µM (active).

For `COc1cccc(Cn2c(=O)cnc3cnc(N(C)C)nc32)c1`, the figures for the Potency in test [2], in test [7] and in test [9] were > 11.4 µM (inactive), 6.31 µM (active) and 2.51 µM (active), respectively. The activity change, negative = inhibition in test [3] is -10.4% (inactive); in test [4], -0.24% (inactive). Moreover, in test [8], the call was inactive. In test [20], the Potency entry was “inactive”.

For the molecule `CN(C)C(=O)c1ccc(-c2ccc3ncnc(Nc4ccc(F)cc4)c3c2)cc1`, the Potency in [2] is > 11.4 µM (inactive); in [7], 20 µM (active). Further, the activity change, negative = inhibition in test [4] was 24.8% (inactive). Further, the Potency result in test [5] and in test [20] was “inactive” each time. In addition, the result in test [8] was inactive.

The record behind these values is PubChem BioAssay (NCATS).
